From PubChem BioAssay
NPC1 promoter act = activates the NPC1 promoter | Huh7 NPC1 promoter luciferase reporter, 24 h | Potency, µM (series often up to 9.22 µM), for inactives: top-dose activation, hits mostly activators | 320,000 tested, 2.4% active; note: % of control where 0% means no effect; nearly all actives have a fitted effect of over 60% in size
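In 1536-well qHTS, Huh7 cells harboring an NPC1 promoter–luciferase construct received compound for 24 h; activation was quantified by luminescence following luciferase reagent addition.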
Rab9 promoter act = Rab9 promoter activation. Huh7 Rab9 promoter-luciferase reporter, luminescence, 24 h. Potency, µM (top dose mostly 9.22 µM), for the others: at the top dose activation, negative = inhibition, actives largely listed as activators. 320,000 tested, 2.8% active. AID 485297; note: % of control where 0% means no effect; nearly all actives have a fitted effect of over 60% in size
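Cell-based reporter: Huh7 stable for Rab9 promoter-driven luciferase, plated in reduced-serum medium with 10% FBS at 1500 cells/well, compound-treated 24 h at 37 °C, luminescence read after 10 min reagent.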
ELG1 genotox = induces genotoxicity in HEK293T cells with luciferase-tagged ELG1; HEK293T ELG1-luciferase reporter, luminescence, 16 h; Potency, µM (highest dose often 46 µM), for inactives: at the top dose activity change, positive = activation, actives largely listed as activators; 330,000 tested, 1.3% active; note: % of control where 0% means no effect; nearly all actives have a fitted effect of over 60% in size
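Luminescence read-out: rising ELG1-luciferase signal, reflecting elevated ELG1 protein under genetic stress, flags genotoxic compounds. Cells were treated for 16 hr at 37 °C before ONE-Glo detection.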
Luc counter = blocks Kinase-Glo luciferase, a counter-screen artifact; Kinase-Glo luciferase, ATP luminescence, 8 min; AID 1379; Potency, µM (highest dose often 38.3 µM), without a hit: top-dose activity change, negative = inhibition, hits mostly inhibitors; 200,000 tested, 0.28% active; note: % is set by controls: 0 for no effect and ±100 for the full control effect; nearly all actives have a fitted effect of over 60% in size
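Compound is pinned into ATP-containing buffer (10 uM ATP, imidazole pH 7.2, 7 mM MgCl2). Kinase-Glo luciferase reagent is then added. Light output is recorded following an 8-min room-temperature incubation.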
SMN2 splice up = enhancers of SMN2 splice variant expression; AID 1458; HEK293 SMN2-luciferase splicing reporter, luminescence, 30-36 h; 210,000 tested, 2.8% active; Potency, µM (doses to about 46.1 µM), for the others: at the highest dose activity change, positive = activation, most hits filed as activators; note: % of control where 0% means no effect; nearly all actives have a fitted effect of over 55% in size
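HEK293 cells carry an SMN2 […]–luciferase reporter in which exon 7 inclusion puts luciferase in frame. Cells were plated 10-12 h before compound addition, then incubated 30-36 h at 37C. ONE-Glo luminescence was read; sodium butyrate at 4.5 mM final served as control.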
FLuc counter = firefly luciferase modulation, counter-screen for miR-21 project; P08659; purified FLuc, Km substrates, luminescence inhibition; Potency, µM (titrated, usually from 57.5 µM), for inactives: at the top dose activity change, negative = inhibition, usual class: inhibitors; 360,000 tested, 6.9% active;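 note: plate controls were vehicle for no effect and reference inhibitor for full effect; nearly all actives have a fitted effect of over 55% in size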
Target sequence (P08659 whole entry, looked up): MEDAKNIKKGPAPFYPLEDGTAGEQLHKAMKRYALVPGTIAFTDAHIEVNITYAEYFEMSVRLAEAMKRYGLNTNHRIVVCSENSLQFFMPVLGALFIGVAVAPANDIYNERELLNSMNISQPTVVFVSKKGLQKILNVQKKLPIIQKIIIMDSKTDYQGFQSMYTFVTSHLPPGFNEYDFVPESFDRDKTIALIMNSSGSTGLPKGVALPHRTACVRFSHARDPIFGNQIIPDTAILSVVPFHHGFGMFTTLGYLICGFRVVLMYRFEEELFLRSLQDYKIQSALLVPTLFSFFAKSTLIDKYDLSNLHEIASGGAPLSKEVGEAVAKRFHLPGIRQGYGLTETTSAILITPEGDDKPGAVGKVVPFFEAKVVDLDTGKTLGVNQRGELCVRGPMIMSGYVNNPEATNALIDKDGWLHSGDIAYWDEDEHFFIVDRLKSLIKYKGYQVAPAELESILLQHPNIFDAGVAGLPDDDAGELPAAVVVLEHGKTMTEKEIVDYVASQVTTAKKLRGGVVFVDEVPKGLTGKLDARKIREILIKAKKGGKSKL
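Biochemical qHTS of compounds, final roughly 60 µM downward over six points, against 10 nM purified firefly luciferase using Km concentrations of substrates (10 uM D-luciferin, 10 uM ATP) in Tris acetate pH 7.5 buffer; luminescence output.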
* marks the source's active call; other numbers are inactive results; ? = inconclusive; · = no result shown; [ ] = dose if it differs, or a comment. In the library only some 7.3% were active in any assay of this set; here they are far more common. Calls come from the whole dose curve; as a rule, active = well fitted curve in the direction sought with a large enough effect; inconclusive = small, poorly fitted or top-dose-only effect, or another doubt; inactive = no such curve, though single readings can be large; an effect the other way counts as inactive or inconclusive. Potency is the fitted concentration of half-maximal effect.

SMILES | NPC1 promoter act | Rab9 promoter act | ELG1 genotox | Luc counter | SMN2 splice up | FLuc counter
COc1ccc(-n2nc3cc(C)c(NC(=O)C(C)C)cc3n2)cc1 | 0.32µM* | 0.32µM* | ? | -2% | 2.8µM* | 0.21µM*
O=C(CN1CCN(Cc2ccc(Cl)cc2)C1=O)NCCN1CCCC1 | 1% | -3% | 0% | 2% | -6% | 8%
O=C(Cc1ccccc1)Nc1ccc(CN2CCOCC2)cc1 | ? | ? | 12µM* | -1% | 22µM* | ?
COc1cccc(NC(=O)CCNC(=O)C2CCN(S(=O)(=O)c3ccc(F)cc3)CC2)c1 | 2% | 0% | -3% | · | · | 7%
O=C(O)Cn1cc(/C=C2\SC(=O)N(c3ccccc3)C2=O)c2ccccc21 | -1% | 0% | 7% | -2% | 1% | 12µM*
Cc1ccc(Nc2nc(CSc3nnc(-c4ccncc4)n3C)cs2)cc1 | 3.2µM* | 1.3µM* | ? | · | · | 0.6µM*
CCCCC(=O)/C=C/n1c(=S)oc2ccccc21 | -19% | -35% | -11% | -4% | -6%[1.84 µM] | 2.4µM*
CCCC(C)NC(=O)/C=C/c1cccc([N+](=O)[O-])c1 (stereo unspecified) | 0% | 16% | 0% | 5% | 7% | 1%
CCn1ncc(Br)c1C(=O)NC1CCCCCCC1 | 0% | -5% | -2% | · | · | 4%
Cc1ccc(-c2cn(-c3ccccc3)c(=S)[nH]2)cc1C | 1.1µM* | 0.13µM* | 3.3µM* | · | · | 12µM*
Cc1ccc(OCCn2nnc3ccccc32)cc1C | 2.5µM* | 2.5µM* | ? | · | · | 21µM*
Cn1c(-c2ccc(F)cc2)cnc1NCc1ccc(F)cc1 | -2% | -3% | -2% | -3% | 12% | -3%
Cc1cc(C)c(S(=O)(=O)N2CCN(C(=O)c3cc4ccccc4oc3=O)CC2)c(C)c1 | -3% | -4% | 0% | · | · | -2%
CCOCCCn1c(SCC(=O)Nc2ccccc2OC)nc2c(oc3ccccc32)c1=O | · | · | · | · | -8% | 5%
Cc1ccc(NC(=O)NCC2CC2(Cl)Cl)cc1 (stereo unspecified) | 2.2µM* | 3.5µM* | ? | · | · | 11µM*
Cc1cc(NC(=O)CSc2nc(-c3cccs3)cc(C(F)(F)F)n2)no1 | -13% | -15% | 12% | 0% | ? | 0%
CCCN1CCN(CCCNC(=O)c2cc3c(=O)n(C)c4ccccc4c3n2C)CC1 | -4% | -3% | ? | -3% | 25% | 0%
COC(=O)c1ccc2c(c1)N(C)CCS2 | -2% | -2% | 15% | 1% | 6% | 0%
CCC(c1nnc(SCC(=O)Nc2ccc(C(C)=O)cc2)n1C1CCCCC1)N(C)C (stereo unspecified) | 2% | -3% | 3% | 1% | 13% | 1%
COc1ccccc1/C=C/C=N/NC(=O)c1ccncc1 | 0% | 0% | 1% | 3% | 9% | ?
Cc1nc2cc(NCc3nc4ccccc4n3Cc3ccccc3)ccc2n1C | 1.1µM* | 0.71µM* | ? | 10µM* | 1% | 0.6µM*
O=C(Cc1ccccc1)N/N=C/c1cc2c(cc1Cl)OCO2 | 6% | 1% | 0% | 2% | -18% | ?
Cc1c(NC(=O)Nc2cccs2)cccc1[N+](=O)[O-] | -25% | -9% | -10% | 0% | -34% | -17%
Cc1ccc(-c2cc(C(=O)N3CCN(c4ccc(O)cc4)CC3)c3ccccc3n2)cc1 | · | · | 0% | · | · | ·
Cc1ccc(-n2c(C)cc(C(=O)OCC(=O)N3CCOCC3)c2C)cc1 | · | · | 3% | · | · | ·
SMILES | NPC1 promoter act | Rab9 promoter act | ELG1 genotox | Luc counter | SMN2 splice up | FLuc counter
O=[N+]([O-])c1cccc(/C=N/Nc2nc(NCc3ccccc3)nc(N3CCOCC3)n2)c1O | -4% | -6% | -15% | -1% | · | 17µM*
Cc1cc(OC(=O)c2cc(Br)ccc2Cl)c([N+](=O)[O-])c(=O)[nH]1 | -7% | 0% | -1% | · | · | 4%
COc1ccc(NC(=O)Nc2ccc(OC)cc2)cc1 | 2.8µM* | 2.2µM* | ? | -2% | ? | -22%
Nc1cccc(C2=Nc3cccc4cccc(c34)N2)c1 | 0% | 7% | -1% | -24% | -16%[1.84 µM] | ?
Cc1nc(-c2ccc(NC(=O)CC(C)C)cc2)cs1 | 2.8µM* | 3.2µM* | ? | -11% | 11µM* | 7.6µM*
COc1ccc(C2=NN(C(=O)CSc3ncccn3)C(c3cccc(OC)c3OC)C2)cc1 (stereo unspecified) | 1% | 1% | -2% | 2% | -4% | -2%
CCc1ccc(NC(=S)N2CCCCCCC2)cc1 | ? | ? | ? | 1% | 16µM* | 4.8µM*
C=CCCC(=O)Nc1nc(C)c(-c2csc(Nc3ccc(Cl)cc3Cl)n2)s1 | 1% | -7% | -5% | -1% | -18% | 27µM*
O=C(CSc1nc(-c2ccc(F)cc2)cc(C(F)(F)F)n1)NCCN1CCOCC1 | -2% | -2% | 0% | -2% | -3% | 10%
O=C(OCC1CC(c2ccccn2)=NO1)c1ccc(Br)cc1 (stereo unspecified) | 12% | 9% | 13% | -9% | -5% | 17µM*
CCOc1ccc(/C=N/NS(=O)(=O)c2ccc(C)cc2)cc1OC | -1% | 2% | 0% | · | · | -2%
O=C(NNC(=S)Nc1ccccc1Cl)c1ccccc1Br | 2.8µM* | 4µM* | 3.7µM* | · | · | 11µM*
CCOC(=O)CNc1c(-c2ccccc2)nc2ccc(Cl)cn12 | 28% | 23% | 9% | -27% | 0% | 9.5µM*
O=C(Nc1cccc(Cl)c1)N1CCCCCC1 | 26% | 15% | ? | · | · | ?
CC(=O)Nc1ccc(/C=N/NC(=O)c2cc3ccccc3nc2C)cc1 | -1% | -2% | 1% | 0% | 7% | -18%
Cc1c(Cl)cccc1NC(=O)C1CCN(c2nc3ccccc3[nH]2)CC1 | · | · | · | · | · | -2%
O=C(/C=C/c1ccccc1[N+](=O)[O-])c1ccc(F)cc1 | 15% | 26% | ? | 1% | -13% | 13µM*
O=C(Nc1ccc2c(c1)nc1n2CCSC1)c1ccccc1 | ? | 3.5µM* | ? | ? | 11µM* | 11µM*
Nn1c(CSc2ccccn2)nc2ccccc2c1=O | 4µM* | ? | ? | -5% | 11µM* | 19µM*
O=C(COC(=O)c1ccc(F)c(S(=O)(=O)N2CCOCC2)c1)NCc1ccc(F)cc1 | · | · | -2% | · | · | ·
CC(=O)NC(=S)Nc1sc2c(c1C#N)CCCCC2 | 2.5µM* | 1.4µM* | 2.1µM* | · | · | 1.5µM*
c1nnc(NCNc2nncs2)s1 | · | · | · | 0%[7.66 µM] | -6%[9.22 µM] | ·
NC(=O)c1c(NC(=O)c2ccncc2)sc2c1CCCCCC2 | -5% | 0% | -4% | · | · | 12µM*
CC(=O)Nc1nc(=O)c2ccccc2s1 | 1% | 3% | 0% | -1% | 18% | -1%
